Laboratory results: PubChem BioAssay (Tox21)
Results filed as inconclusive are left out. Active and inactive are the calls of the source. Unless noted, calls follow the shape of the dose curve; as a rule, active = well fitted curve in the direction sought with a large enough effect in the repeat runs; inconclusive = weak or mixed curves; inactive = no such curve, though single readings can be large; an effect the other way counts as inactive or inconclusive.

What was measured:
[1] = qHTS assay to identify small molecule agonists of the TGF-beta/Smad signaling pathway (AID 1346859; active = well fitted activation curve with a large enough effect in the signal ratio in the repeat runs, not every such curve was filed as active; the % refers to the signal ratio; also: series mostly up to about 77 µM)
Summary of the method: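 Smad-responsive beta-lactamase reporter cells (HEK 293T) received compounds from DMSO stocks after overnight attachment, were incubated 5 hr, then treated 2 hr with FRET substrate before dual-emission fluorescence measurement (405 nm excitation).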

[2] = biological target: Thyrotropin-releasing hormone receptor (Homo sapiens) (UniProt P34981); assay: qHTS assay to identify small molecule antagonists of the thyrotropin-releasing hormone receptor (TRHR) signaling pathway (AID 1346877; active = well fitted inhibition curve with a large enough effect in the repeat runs, not every such curve was filed as active; also: series mostly up to about 51 µM)
Summary of the method: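 TRHR-expressing HEK293 cells loaded with calcium dye for 2 h at 37 C; compounds pre-incubated 5 min at room temperature before TRH challenge at 1 nM final. Intracellular calcium fluorescence read kinetically for 3 min; 15 concentrations in triplicate.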

[3] = biological target: Thyrotropin-releasing hormone receptor (Homo sapiens) (UniProt P34981); assay: qHTS assay to identify small molecule agonists of the thyrotropin-releasing hormone receptor (TRHR) signaling pathway (AID 1346891; calls by dose curve; also: series mostly up to about 58 µM)
Summary of the method: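 Agonist-mode calcium mobilisation screen: TRHR-transfected HEK293 cells cultured overnight (18 h), dye-loaded for 2 h at 37 °C, exposed to compounds, and monitored by fluorescence for 3 min.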

[4] = Human pregnane X receptor (PXR) small molecule agonists, qHTS cell viability counter screen (AID 1346977); also: nearly all actives have a fitted effect of over 50% in size
Summary of the method: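 Measures live-cell protease fluorescence (CellTiter-Fluor) in PXR-Luc HepG2 cells treated 24hr with compounds at 37C. Cells had 5hr to attach before pin transfer of DMSO solutions.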

[5] = Caspase-3/7 induction in CHO-K1 cells by small molecules, qHTS cell viability counter screen (AID 1346979); also: nearly all actives have a fitted effect of over 35% in size
Summary of the method: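 In the same wells as the caspase read, viability of compound-treated wild-type CHO-K1 cells was assessed using CellTiter-Fluor, added after 16hr at 37C and measured by fluorescence following 1hr further incubation.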

[6] = Caspase-3/7 induction in CHO-K1 cells by small molecules, qHTS assay (AID 1346980); also: nearly all actives have a fitted effect of over 15% in size
Summary of the method: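 Wild-type CHO-K1 cells exposed to compounds for 17hr at 37 C, 5% CO2. Caspase-3/7 activity then measured by Caspase-Glo 3/7 luminescence after 30min at room temperature.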

[7] = Caspase-3/7 induction in HepG2 cells by small molecules, qHTS cell viability counter screen (AID 1346981); also: series mostly up to about 92 µM; nearly all actives have a fitted effect of over 30% in size
Summary of the method: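 Wild-type HepG2 cells, 2,000/well, settled 5 hr at 37 C, 5% CO2 before compound addition. Viability read by CellTiter-Fluor fluorescence, reagent added after 16 hr compound exposure, then 1 hr at 37C, in the same wells as the caspase read.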

[8] = biological target: Nuclear receptor subfamily 1 group I member 2 (Homo sapiens) (UniProt O75469); assay: Human pregnane X receptor (PXR) small molecule agonists, qHTS assay (AID 1346982); also: nearly all actives have a fitted effect of over 35% in size
Summary of the method: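 PXR-Luc HepG2 reporter cells (CYP3A4-driven luciferase) in 5% charcoal-stripped FBS medium, plated 5 h before compound addition, then treated 24 h at 37C. Luciferase read by ONE-Glo luminescence after 30 min at room temperature.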

[9] = biological target: Cytochrome P450 2D6 (Homo sapiens) (UniProt P10635); assay: Cytochrome P450 Family 2 Subfamily D Member 6 (CYP2D6) small molecule antagonists: luciferase reporter qHTS assay (AID 1671196); also: nearly all actives have a fitted effect of over 50% in size; also: potency is read from the fitted curve at half-maximal effect
Summary of the method: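 Cell-free P450-Glo system: CYP2D6 with proluciferin substrate was pre-incubated with compound for 10 min, then reacted with NADPH regeneration for 1 h at room temperature. Luciferin product was detected after 20 min, and data were reported as relative luminescence units.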

[10] = biological target: Cytochrome P450 2C19 (Homo sapiens) (UniProt P33261); assay: Cytochrome P450 Family 2 Subfamily C Member 19 (CYP2C19) small molecule antagonists: luciferase reporter qHTS assay (AID 1671197); also: nearly all actives have a fitted effect of over 65% in size; also: potency is read from the fitted curve at half-maximal effect
Summary of the method: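 Inhibition of CYP2C19 was scored from loss of luminescence in a P450-Glo proluciferin substrate assay, NADPH-started and run 1 h at 37C, with ketoconazole as positive control.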

[11] = biological target: Cytochrome P450 2C9 (Homo sapiens) (UniProt P11712); assay: Cytochrome P450 Family 2 Subfamily C Member 9 (CYP2C9) small molecule antagonists: luciferase reporter qHTS assay (AID 1671198); also: series mostly up to about 120 µM; nearly all actives have a fitted effect of over 50% in size
Summary of the method: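 P450-Glo proluciferin substrate with CYP2C9 enzyme; 10 min RT preincubation, then NADPH regeneration 1 h at 37C; luciferin detection reagent 20 min RT, luminescence in relative luminescence units.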

[12] = biological target: Cytochrome P450 1A2 (Homo sapiens) (UniProt P05177); assay: Cytochrome P450 Family 1 Subfamily A Member 2 (CYP1A2) small molecule antagonists: luciferase reporter qHTS assay (AID 1671199); also: series mostly up to about 120 µM; nearly all actives have a fitted effect of over 50% in size
Summary of the method: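 P450-Glo CYP1A2 enzyme–proluciferin substrate mix with compound 10 min at room temperature, then NADPH regeneration 1 h at room temperature. Luciferin detection reagent added, luminescence read after 20 min; furafylline positive control.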

[13] = biological target: Voltage-gated inwardly rectifying potassium channel KCNH2 (Homo sapiens) (UniProt Q12809); assay: Human Ether-a-go-go-Related Gene (hERG) channel small molecule antagonists: fluorescence cell-based qHTS assay (AID 1671200)
Summary of the method: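 Quantitative HTS in hERG-U2OS cells: thallium entry through the channel reports activity, read as continuous 480/540 nm fluorescence over 2 min after stimulus addition.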

[14] = biological target: Cytochrome P450 3A4 (Homo sapiens) (UniProt P08684); assay: Cytochrome P450 Family 3 Subfamily A Member 4 (CYP3A4) small molecule antagonists: luciferase reporter qHTS assay (AID 1671201)
Summary of the method: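 Inhibition of CYP3A4 is measured as loss of light: the enzyme converts a proluciferin substrate to luciferin, detected luminescently. Reaction ran 1 h at room temperature with NADPH regeneration after a 10 min compound preincubation.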

[15] = Caspase-3/7 induction in HepG2 cells by small molecules, qHTS assay (AID 1346978); also: nearly all actives have a fitted effect of over 15% in size
Summary of the method: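 Wild-type HepG2 cells, 2,000/well, settled 5 hr at 37 C and 5% CO2, then compound-treated for 17 hr; caspase-3/7 activity read by luminescent Caspase-Glo 3/7 after 30 min at room temperature.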

[16] = biological target: Nuclear receptor subfamily 1 group I member 2 (Rattus norvegicus) (UniProt Q9R1A7); assay: Rat pregnane X receptor (rPXR) activation by small molecules, qHTS assay (AID 1346983); details: rPXR luciferase reporter cells, One-Glo luminescence, 24 h; hits give high values; also: nearly all actives have a fitted effect of over 20% in size
Summary of the method: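 Cell-based rPXR activation assay: rPXR cells, 2,000 per well, rested 5hr at 37 C, then exposed to compounds in DMSO for 24 hr at 37 C. Luciferase activity read by One-Glo luminescence after 30 min at room temperature.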

[17] = biological target: Nuclear receptor subfamily 1 group I member 2 (Homo sapiens) (UniProt O75469); assay: CYP3A4 induction through human pregnane X receptor (PXR) by small molecules, qHTS assay (AID 1346984); also: nearly all actives have a fitted effect of over 40% in size
Summary of the method: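 DPX-2 HepG2 cells carrying a PXR response element and CYP3A4-promoter luciferase construct, treated with compounds 24 hr at 37C. Then P450-Glo CYP3A4 Luciferin-IPA substrate (3uM final) for 3 hr at 37C, One-Glo added, luminescence read.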

[18] = biological target: Nuclear receptor subfamily 1 group I member 2 (Homo sapiens) (UniProt O75469); assay: Human pregnane X receptor (PXR) activation by small molecules, qHTS assay (AID 1346985); also: nearly all actives have a fitted effect of over 40% in size
Summary of the method: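 DPX-2 cells (HepG2 co-transfected with a PXR response element and a CYP3A4-promoter luciferase construct) were seeded at 2,000 per well, rested 5 hr at 37C, then exposed to DMSO-dissolved compounds for 24 hr. Activation was read as luciferase luminescence.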
% is scaled to controls: 0 for no effect and ±100 for the full control effect.

Chain of Cytochrome P450 3A4 (Homo sapiens) (P08684 whole entry, looked up): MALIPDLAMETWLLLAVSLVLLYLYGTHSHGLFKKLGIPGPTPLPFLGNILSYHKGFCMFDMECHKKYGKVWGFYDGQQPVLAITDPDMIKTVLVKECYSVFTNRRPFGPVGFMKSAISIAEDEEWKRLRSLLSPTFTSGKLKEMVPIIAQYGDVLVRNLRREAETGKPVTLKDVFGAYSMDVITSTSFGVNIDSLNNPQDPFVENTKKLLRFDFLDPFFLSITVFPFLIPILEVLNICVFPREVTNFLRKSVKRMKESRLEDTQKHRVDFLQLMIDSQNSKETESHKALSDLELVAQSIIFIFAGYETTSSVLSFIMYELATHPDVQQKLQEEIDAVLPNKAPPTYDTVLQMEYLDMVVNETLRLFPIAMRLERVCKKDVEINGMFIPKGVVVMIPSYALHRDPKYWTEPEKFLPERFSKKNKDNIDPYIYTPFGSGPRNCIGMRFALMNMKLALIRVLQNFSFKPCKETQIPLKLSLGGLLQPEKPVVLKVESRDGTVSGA
Chain of Cytochrome P450 1A2 (Homo sapiens) (P05177 whole entry, looked up): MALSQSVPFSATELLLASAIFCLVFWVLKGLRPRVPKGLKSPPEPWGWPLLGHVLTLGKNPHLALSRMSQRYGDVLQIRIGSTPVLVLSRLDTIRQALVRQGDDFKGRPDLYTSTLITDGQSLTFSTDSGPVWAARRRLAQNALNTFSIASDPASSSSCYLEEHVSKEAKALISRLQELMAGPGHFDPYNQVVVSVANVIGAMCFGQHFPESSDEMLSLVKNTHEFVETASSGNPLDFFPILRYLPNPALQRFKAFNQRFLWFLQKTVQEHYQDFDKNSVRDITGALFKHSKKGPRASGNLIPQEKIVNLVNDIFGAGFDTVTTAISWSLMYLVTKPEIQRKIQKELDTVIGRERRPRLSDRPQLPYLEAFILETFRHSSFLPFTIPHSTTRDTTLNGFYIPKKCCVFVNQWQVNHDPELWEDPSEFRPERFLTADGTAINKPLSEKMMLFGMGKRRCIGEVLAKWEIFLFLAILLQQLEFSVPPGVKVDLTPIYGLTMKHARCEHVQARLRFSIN
Chain of Voltage-gated inwardly rectifying potassium channel KCNH2 (Homo sapiens) (Q12809 whole entry, looked up): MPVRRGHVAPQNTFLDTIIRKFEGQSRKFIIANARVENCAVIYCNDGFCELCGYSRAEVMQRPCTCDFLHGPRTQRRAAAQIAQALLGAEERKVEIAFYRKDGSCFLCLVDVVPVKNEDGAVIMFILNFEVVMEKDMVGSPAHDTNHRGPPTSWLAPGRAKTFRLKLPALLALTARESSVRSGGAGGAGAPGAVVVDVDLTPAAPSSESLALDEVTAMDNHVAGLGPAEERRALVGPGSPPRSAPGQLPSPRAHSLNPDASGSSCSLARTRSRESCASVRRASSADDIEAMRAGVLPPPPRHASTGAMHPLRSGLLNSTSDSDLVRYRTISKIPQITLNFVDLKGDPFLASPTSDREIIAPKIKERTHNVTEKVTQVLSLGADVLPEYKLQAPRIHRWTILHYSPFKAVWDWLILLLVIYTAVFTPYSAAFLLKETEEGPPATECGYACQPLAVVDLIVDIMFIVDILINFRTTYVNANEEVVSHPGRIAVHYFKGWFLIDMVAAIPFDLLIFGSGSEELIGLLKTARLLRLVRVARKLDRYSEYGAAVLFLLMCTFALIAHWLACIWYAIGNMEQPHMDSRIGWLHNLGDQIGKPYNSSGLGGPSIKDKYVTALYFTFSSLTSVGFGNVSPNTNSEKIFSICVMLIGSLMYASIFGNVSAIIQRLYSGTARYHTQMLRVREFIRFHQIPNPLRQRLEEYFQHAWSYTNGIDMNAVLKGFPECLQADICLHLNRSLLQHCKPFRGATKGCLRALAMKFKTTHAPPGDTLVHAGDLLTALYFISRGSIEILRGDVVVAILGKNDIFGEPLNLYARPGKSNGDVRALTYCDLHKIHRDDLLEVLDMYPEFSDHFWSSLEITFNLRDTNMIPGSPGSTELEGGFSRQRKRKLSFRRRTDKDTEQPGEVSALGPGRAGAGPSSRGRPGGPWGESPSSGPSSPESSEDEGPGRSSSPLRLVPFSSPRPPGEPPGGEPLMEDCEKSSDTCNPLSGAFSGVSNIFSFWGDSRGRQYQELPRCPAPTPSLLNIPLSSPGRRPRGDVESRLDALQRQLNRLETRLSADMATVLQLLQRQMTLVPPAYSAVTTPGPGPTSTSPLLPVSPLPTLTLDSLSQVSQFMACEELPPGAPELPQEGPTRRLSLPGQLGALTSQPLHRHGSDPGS
Chain of Cytochrome P450 2C9 (Homo sapiens) (P11712 whole entry, looked up): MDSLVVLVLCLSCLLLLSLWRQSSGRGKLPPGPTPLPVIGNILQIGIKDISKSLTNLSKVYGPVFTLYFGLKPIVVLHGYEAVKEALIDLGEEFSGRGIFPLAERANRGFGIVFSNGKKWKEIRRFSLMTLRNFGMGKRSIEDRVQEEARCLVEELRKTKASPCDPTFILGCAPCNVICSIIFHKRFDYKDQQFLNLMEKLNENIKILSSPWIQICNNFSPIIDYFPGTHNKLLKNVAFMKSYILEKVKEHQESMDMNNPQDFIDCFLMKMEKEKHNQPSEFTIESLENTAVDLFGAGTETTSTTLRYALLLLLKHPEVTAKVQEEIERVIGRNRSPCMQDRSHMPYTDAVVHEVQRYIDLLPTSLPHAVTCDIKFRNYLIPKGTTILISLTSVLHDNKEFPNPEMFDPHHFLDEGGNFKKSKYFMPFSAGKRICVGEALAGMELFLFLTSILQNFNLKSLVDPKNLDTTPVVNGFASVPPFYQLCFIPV
Chain of Thyrotropin-releasing hormone receptor (Homo sapiens) (P34981 whole entry, looked up): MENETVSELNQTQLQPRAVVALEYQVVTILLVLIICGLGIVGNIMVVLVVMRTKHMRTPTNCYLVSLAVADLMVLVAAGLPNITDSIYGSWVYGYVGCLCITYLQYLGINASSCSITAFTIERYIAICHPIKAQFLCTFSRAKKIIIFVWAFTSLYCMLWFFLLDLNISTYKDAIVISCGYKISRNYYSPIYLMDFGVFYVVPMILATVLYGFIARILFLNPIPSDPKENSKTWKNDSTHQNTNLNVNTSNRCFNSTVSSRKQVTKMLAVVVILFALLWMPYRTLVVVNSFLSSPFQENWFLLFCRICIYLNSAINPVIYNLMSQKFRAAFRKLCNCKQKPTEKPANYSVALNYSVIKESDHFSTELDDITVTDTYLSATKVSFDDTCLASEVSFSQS
Chain of Nuclear receptor subfamily 1 group I member 2 (Homo sapiens) (O75469 whole entry, looked up): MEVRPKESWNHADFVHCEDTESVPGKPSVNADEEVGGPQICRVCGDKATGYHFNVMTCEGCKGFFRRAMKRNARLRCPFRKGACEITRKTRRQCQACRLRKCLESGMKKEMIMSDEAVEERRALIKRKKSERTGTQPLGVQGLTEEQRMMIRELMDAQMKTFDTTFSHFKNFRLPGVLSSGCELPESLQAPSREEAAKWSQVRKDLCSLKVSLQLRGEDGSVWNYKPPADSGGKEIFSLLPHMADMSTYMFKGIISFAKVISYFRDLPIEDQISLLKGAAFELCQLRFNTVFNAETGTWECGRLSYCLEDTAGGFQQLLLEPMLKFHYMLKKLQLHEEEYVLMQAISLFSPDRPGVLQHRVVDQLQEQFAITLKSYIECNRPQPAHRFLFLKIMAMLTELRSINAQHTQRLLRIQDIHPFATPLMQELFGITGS
Chain of Cytochrome P450 2C19 (Homo sapiens) (P33261 whole entry, looked up): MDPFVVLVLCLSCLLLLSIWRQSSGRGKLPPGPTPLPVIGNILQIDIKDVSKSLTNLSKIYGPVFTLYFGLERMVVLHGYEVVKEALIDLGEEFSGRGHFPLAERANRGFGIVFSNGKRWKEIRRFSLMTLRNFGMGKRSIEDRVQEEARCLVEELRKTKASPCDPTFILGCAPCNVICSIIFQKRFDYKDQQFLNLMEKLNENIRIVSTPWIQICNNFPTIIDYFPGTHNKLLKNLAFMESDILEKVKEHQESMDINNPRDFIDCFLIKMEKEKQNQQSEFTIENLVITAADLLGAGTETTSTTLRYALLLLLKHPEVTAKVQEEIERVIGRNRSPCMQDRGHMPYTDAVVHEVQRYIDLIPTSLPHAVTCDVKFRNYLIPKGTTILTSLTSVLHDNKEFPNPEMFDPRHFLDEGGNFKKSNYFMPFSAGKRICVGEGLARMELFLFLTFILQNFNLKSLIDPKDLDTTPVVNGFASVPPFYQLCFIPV
Chain of Cytochrome P450 2D6 (Homo sapiens) (P10635 whole entry, looked up): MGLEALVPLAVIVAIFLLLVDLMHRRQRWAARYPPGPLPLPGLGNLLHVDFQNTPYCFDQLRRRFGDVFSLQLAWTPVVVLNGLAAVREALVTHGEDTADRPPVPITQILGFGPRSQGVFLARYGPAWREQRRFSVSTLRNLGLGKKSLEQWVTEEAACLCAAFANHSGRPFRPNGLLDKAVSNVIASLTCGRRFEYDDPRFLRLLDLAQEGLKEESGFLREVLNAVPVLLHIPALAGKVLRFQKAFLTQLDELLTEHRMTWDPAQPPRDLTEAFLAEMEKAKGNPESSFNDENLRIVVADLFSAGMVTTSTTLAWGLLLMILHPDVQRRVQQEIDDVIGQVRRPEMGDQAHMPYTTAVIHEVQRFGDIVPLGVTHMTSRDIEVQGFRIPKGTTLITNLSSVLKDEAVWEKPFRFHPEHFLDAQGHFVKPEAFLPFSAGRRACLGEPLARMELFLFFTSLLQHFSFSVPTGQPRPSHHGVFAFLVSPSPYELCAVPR
Chain of Nuclear receptor subfamily 1 group I member 2 (Rattus norvegicus) (Q9R1A7 whole entry, looked up): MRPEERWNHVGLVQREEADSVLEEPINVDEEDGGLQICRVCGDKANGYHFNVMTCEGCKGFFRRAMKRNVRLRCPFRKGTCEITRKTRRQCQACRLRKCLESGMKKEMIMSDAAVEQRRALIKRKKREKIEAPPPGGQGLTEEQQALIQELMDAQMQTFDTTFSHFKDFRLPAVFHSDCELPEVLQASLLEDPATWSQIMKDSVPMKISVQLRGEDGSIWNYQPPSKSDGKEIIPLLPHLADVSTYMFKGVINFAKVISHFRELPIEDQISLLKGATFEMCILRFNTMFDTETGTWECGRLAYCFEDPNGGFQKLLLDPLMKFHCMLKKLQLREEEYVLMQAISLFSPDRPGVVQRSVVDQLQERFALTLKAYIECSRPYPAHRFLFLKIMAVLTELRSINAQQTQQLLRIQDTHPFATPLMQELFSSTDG

O/N=C/C=N/O
inactive: outcome [1] | outcome [2] | outcome [3] | outcome [4] | Potency [5] | outcome [6] | outcome [7] | Potency [8] | Potency [10] | Potency [11] | Potency [12] | Potency [13] | Potency [14]
active: Potency [9] 39.9 µM

CCCCCCCCCCOC(C)=O
inactive: outcome [1] | outcome [2] | outcome [4] | outcome [15] | Potency [5] | outcome [6] | outcome [7] | Potency [8] | Potency [9] | Potency [10] | Potency [11] | Potency [12] | Potency [13] | Potency [14]

O=C(Cn1ccnc1[N+](=O)[O-])NCc1ccccc1
inactive: outcome [1] | outcome [2] | outcome [4] | outcome [15] | Potency [5] | outcome [6] | outcome [7] | Potency [8] | max activation [16] -1.78% | Potency [17] | Potency [18] | Potency [11] | Potency [12] | Potency [13] | Potency [14]

CC(C)C[C@@H]1[C@H](c2ccccc2)OC(=O)N1CCCN1CCCCCC1
active: Potency [10] 2.75 µM
inactive: outcome [1] | outcome [2] | outcome [3] | outcome [15] | Potency [5] | outcome [6] | outcome [7] | Potency [12] | Potency [13]

CC(=O)Nc1ccc(OC(=O)c2ccccc2OC(C)=O)cc1
inactive: outcome [1] | outcome [2] | outcome [4] | outcome [15] | Potency [5] | outcome [6] | outcome [7] | Potency [8] | max activation [16] 1.26% | Potency [17] | Potency [18] | Potency [10] | Potency [11] | Potency [13] | Potency [14]
